Out of some 24,000 compounds screened, about 40 (0.2%) were called active.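 Rule for the calls: active = inhibition of disassembly above about 33% (limit read from the data); inconclusive = likely self-fluorescent, control bead median signal at least 40; inactive = the rest.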 Many of the other results were omitted from the sample, so actives are more common in it than they were.
test system: 26S proteasome (yeast, GFP-tagged, ATP-dependent disassembly); experiment: blockers of yeast 26S proteasome breakdown – biochemical, bead-based flow cytometry, GFP-tagged proteasome, primary screen (AID 751); conditions: anti-FLAG beads, active compounds read high, concentration not given here;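 note: plate controls were ATP control with full disassembly for no effect and ATP-gamma-S intact proteasomes for full effect; higher percent means more bead fluorescence retained so stronger block of disassembly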

| Compound | inhibition of disassembly |
| --- | --- |
| COc1cccc(Nc2nnc(SCC(=O)N3CC(C)OC(C)C3)s2)c1 (stereo unspecified) | -3.96% (inactive) |
| Cc1ccc(C(c2sc3nc(C)nn3c2O)N2CCN(c3ccccc3)CC2)cc1 (stereo unspecified) | -0.53% (inactive) |
| CCCCc1nc2c(=O)[nH]c3ccccc3c2o1 | 0.25% (inactive) |
| CCOC(=O)c1c(C)oc2ccc(OCC(=O)N(CC)CC)cc12 | 0.35% (inactive) |
| Cn1c(=O)[nH]c(=O)c2c1nc(N(CCO)Cc1ccccc1)n2Cc1ccccc1Cl | 0.72% (inactive) |
| O=C(CSc1nc2[nH]ncc2c(=O)n1-c1ccccc1)N1CCCc2ccccc21 | 3.12% (inactive) |
| CCn1ncc(C2=NOC(C(=O)Nc3ccccc3C(=O)OC)C2)c1C (stereo unspecified) | 0.71% (inactive) |
| Cc1nnc(NC(=O)CCC(=O)N2CCC(C)CC2)s1 | -1.57% (inactive) |
| CN(Cc1ccccc1)C(=O)CCNC(=O)Cn1cnc2ccccc2c1=O | -0.53% (inactive) |
| COc1cccc(N2C(=O)C3CCCN3C2c2ccc(F)cc2)c1 (stereo unspecified) | 137% (active) |
| CCOC(=O)c1ccc(NC(=O)CS(=O)(=O)c2cn(CC)c3ccccc23)cc1 | -1.63% (inactive) |
| CCN(CC)S(=O)(=O)c1ccc(NC(=O)CN(c2cccc(F)c2)S(C)(=O)=O)cc1 | 2.21% (inactive) |
| CCOC(=O)C1CCN(C(=O)Cc2c(C(=O)O)[nH]c3ccccc23)CC1 | 1.78% (inactive) |
| CCOc1ccc(CC(=O)Nc2ccc(S(=O)(=O)Nc3cc(C)on3)cc2)cc1OCC | 1.32% (inactive) |
| Cc1ccc(N(C(=O)CC2NC(=O)NC2=O)C2(C(=O)NC3CCCC3)CCCCC2)cc1 (stereo unspecified) | -0.11% (inactive) |
| O=C1c2cccnc2C(=O)N1Cc1cccs1 | -1.73% (inactive) |
| CC(=O)NC1CC2CCCC(C1)N2CC(=O)Nc1ccccc1 (stereo unspecified) | -0.95% (inactive) |
| CCOC(=O)Cn1c(=O)oc2cc(S(=O)(=O)NCC3CCCO3)ccc21 (stereo unspecified) | -1.43% (inactive) |
| Cc1nc2sc(C(c3ccco3)N3CCC4(CC3)OCCO4)c(O)n2n1 (stereo unspecified) | -1.33% (inactive) |
| N#CCCn1ncc2ccccc21 | -0.94% (inactive) |
| COc1ccc(CC(=O)Nc2c3c(nn2-c2cccc(Cl)c2)CS(=O)C3)cc1 (stereo unspecified) | -0.575% (inactive) |

| Compound | inhibition of disassembly |
| --- | --- |
| C=CCOc1ccc(C2/C(=C(\O)c3c(C)[nH]c(C(=O)OC)c3C)C(=O)C(=O)N2CCN(C)C)cc1 (stereo unspecified) | -2.37% (inactive) |
| CCn1cc(C(=O)N2CCN(C3CCCCC3)CC2)c2cc(OC)c(OC)cc2c1=O | -1.25% (inactive) |
| COc1ccc(C2C3=C(OC(C)=O)c4ccccc4C3=Nc3c2c(=O)n(C)c(=O)n3C)cc1 (stereo unspecified) | -0.28% (inactive) |
| Nc1ccc(-n2nncc2-c2ccco2)cc1 | -0.06% (inactive) |
| COc1ccc(CCNC(=O)c2cc(-c3ccc4c(c3)OCO4)on2)cc1OC | -0.34% (inactive) |
| O=C(CCN1C(=O)c2ccncc2C1=O)Nc1ccc2c(c1)OCCO2 | -0.98% (inactive) |
| O=C(NC1(C(F)(F)F)N=C2SCCN2C1=O)c1ccco1 (stereo unspecified) | 1.38% (inactive) |
| COc1ccc(CN(C(=O)c2cccs2)c2nccs2)cc1OC | 0.76% (inactive) |
| NS(=O)(=O)c1cc2c(cc1Cl)NC(C(Cl)Cl)NS2(=O)=O (stereo unspecified) | -0.98% (inactive) |
| O=S(=O)(NCc1ccccc1Cl)c1cnc[nH]1 | 1.99% (inactive) |
| O=C(c1cc(-c2ccccc2O)on1)N1CCCC1 | 3.8% (inactive) |
| CN1C(=O)c2ccccc2C(C(=O)NCCCN2CCCC2)C1c1c[nH]c2ccccc12 (stereo unspecified) | 1.77% (inactive) |
| O=C(Cn1nnc(-c2ccc(CN3CCOCC3)cc2)n1)NC1CCCCC1 | 0.56% (inactive) |
| O=C(Nc1nc2ccc(S(=O)(=O)N3CCCC3)cc2s1)C1CCCO1 (stereo unspecified) | -0.99% (inactive) |
| COc1ccc(OC)c(N=Cc2c(O)[nH]c3ccccc23)c1 | 25.8% (inactive) |
| CCOC(=O)CN1CC23C=CC(O2)C(C(=O)Nc2ccc(F)cc2)C3C1=O (stereo unspecified) | 0.62% (inactive) |
| COCCCN(C(=O)Cn1ncc2c(=O)oc3ccc(C)cc3c21)C(C)c1ccncc1 (stereo unspecified) | -1.07% (inactive) |
| CCSc1nc2c(c(=O)[nH]1)C(c1cccnc1)C(C(=O)OC(C)C)=C(C)N2 (stereo unspecified) | 0.035% (inactive) |
| CCOCCc1c(O)nc(SCC(=O)NCc2ccco2)[nH]c1=O | -2.18% (inactive) |
| Cc1oc(-c2ccccc2F)nc1CS(=O)(=O)CC(=O)NCCCN(C)C1CCCCC1 | -0.8% (inactive) |
| Cc1cccc(NC(=O)CSc2nnc(NC(=O)CN3CCOCC3)s2)c1 | 0.22% (inactive) |

| Compound | inhibition of disassembly |
| --- | --- |
| CN(C)CCCNC(=O)c1ccc2[nH]c3ccccc3c2c1 | -0.71% (inactive) |
| CCOc1cc2c(cc1OCC)C(C(=O)O)C(c1ccc(OC)c(O)c1)N(C)C2=O (stereo unspecified) | 0.12% (inactive) |
| CCCOC(=O)Nc1sc2c(c1C(=O)OCC)CCC2 | 1.34% (inactive) |
| CCOC(=O)Cn1c(=O)oc2cc(S(=O)(=O)N(C)Cc3ccco3)ccc21 | 0.3% (inactive) |
| CCOc1ccc(C2C(C(=O)NC)=C(C)Nc3nc4ccccc4n32)cc1OC (stereo unspecified) | -0.82% (inactive) |
| Cc1noc(/C=C/N(C)C)c1S(=O)(=O)N1CCCC(C(=O)NCc2ccco2)C1 (stereo unspecified) | -7.75% (inactive) |
| CN(C)S(=O)(=O)c1cccc(C(=O)Nc2cccnc2)c1 | 0.3% (inactive) |
| CC(=O)Nc1ccc(S(=O)(=O)N2CCC(N(C)CCC(C)C)CC2)cc1 | 0.37% (inactive) |
| Cc1ccsc1C(C(=O)NC1CCCCC1)N(C(=O)Cc1cccs1)C1CC1 (stereo unspecified) | 1.54% (inactive) |
| CCN(c1ccc2c(c1)OCO2)S(=O)(=O)c1cc(Br)cc2c1N(C(=O)C1CC1)CC2 | 28.9% (active) |
| CC(C)C1N=C2c3ccccc3N=C(SCC(=O)c3ccc(O)c(O)c3)N2C1=O (stereo unspecified) | -7.17% (inactive) |
| CC1CCCN(C(=O)c2ccc3c(c2)C(=O)N(CCC2=CCCCC2)C3=O)C1 (stereo unspecified) | -0.2% (inactive) |
| Cc1cc(C(=O)NCCCc2ccccc2)no1 | 0.81% (inactive) |
| Cc1ccccc1C(=O)NCCN=C1NS(=O)(=O)c2ccccc21 | -0.63% (inactive) |
| Cn1cccc1Cc1nnc(SCC(=O)NCc2ccc3c(c2)OCO3)n1CCc1ccccc1 | 1.04% (inactive) |
| Cc1cccc(NC(=O)CSc2nc3c(c(=O)[nH]2)CCC3)c1C | 0.47% (inactive) |
| COc1ccc(CCNC(=O)c2ccc3c(c2)NC(=O)C(N2CCOCC2)S3)cc1OC (stereo unspecified) | 7.35% (inactive) |
| CCS(=O)(=O)N1CCC(C(=O)N2CCN(c3ccccc3)CC2)CC1 | 0.05% (inactive) |
| Cc1nc2ccc(S(=O)(=O)NC(C(=O)N3CCCCCC3)C(C)C)cc2s1 (stereo unspecified) | 0% (inactive) |

— PubChem BioAssay AID751 (NMMLSC, 2007)
